# Laboratory results reported in PubChem BioAssay AID588856 (National Center for Advancing Translational Sciences (NCATS), 2011).
# Out of some 410,000 compounds screened, about 3,100 (0.76%) were called active. What follows is part of a selection rich in actives, with near analogues and random picks from the rest. Values without a mark were called inactive. Calls follow the shape of the dose curve; as a rule, active = well fitted cell-killing curve with a large enough effect; inactive = no such curve, though single readings can be large or run the other way.
# Assay: qHTS for Inhibitors of TGF-b: Cytotox Counterscreen
# Conditions: HepG2 CAGA-GFP viability, ATP luminescence, 18 h; series mostly up to 46.1 µM; activity change, negative = cytotoxicity: at the top concentration
# Method in brief: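 CellTiter-Glo luminescence gave cytotoxicity after 18 hours at 37 degrees C. The cells were HepG2 CAGA-GFP in 1% FBS DMEM, stimulated with 500 pg/mL TGF-beta after compound addition. %Activity was normalised to no-cell wells (complete cell-killing) and DMSO (no toxicity), and curves were fitted and classified.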
# Potency is read from the fitted curve at half-maximal effect.
SMILES,"activity change, negative = cytotoxicity [%]",Potency
COC(=O)c1scc(-c2ccccc2)c1S(=O)(=O)Nc1ccccc1,-17.3,–
CCCCCn1c(CCNC(=O)c2ccc(F)cc2)nc2ccccc21,-40.8,–
CCc1ccc(-c2nn(-c3ccccc3C)cc2C(=O)N2CCN(C3CCS(=O)(=O)C3)CC2)cc1 (stereo unspecified),-12,–
Cc1ccc(N2CC(NC(=O)Cc3cccs3)CC2=O)cc1 (stereo unspecified),6.69,–
CCC(=O)N1CCc2cc(CNC(=O)Nc3ccccc3Cl)ccc21,-8.04,–
Cc1cccc(Cn2c(SCc3ccc(C(=O)N4CCC(C)CC4)cc3)nc3ccncc32)c1,–,12.6 µM (active)
COC(=O)c1cc(NC(=O)c2cnc(SC)nc2-c2ccccc2)cc(C(=O)OC)c1,-19.3,–
O=C(Nc1ccc([N+](=O)[O-])cc1)c1cnn2c1NC(=C1CC1)C=C2C(F)F,-31.1,–
Cc1ccc(C)c(CNC(=O)c2cc3ccccn3n2)c1,-13.7,–
NC(c1csc(NC(=O)Nc2cccc(C(F)(F)F)c2)n1)C1CCCCC1 (stereo unspecified),–,8.91 µM (active)
O=C(CN(Cc1ccccc1)C(=O)c1ccc2c(c1)OCCO2)NCc1ccc2c(c1)OCO2,59.1,–
O=C(CCOc1ccccc1)N(Cc1cccnc1)c1nc2ccc(Cl)cc2s1,-23.5,–
CCCCCCCNc1ccc(/C=C/c2ccnc3ccccc23)cc1,-6.29,–
COc1ccc(C(=O)NCC(=O)N/N=C/c2ccc([N+](=O)[O-])s2)cc1OC,–,11.2 µM (active)
Cc1ccc(C)c(S(=O)(=O)n2nc(C)c(S(=O)(=O)N3CCC(C)CC3)c2C)c1,-2.91,–
COc1ccc(NC(=O)CCCN2C(=O)CCn3nc(-c4cn(C)c5ccccc45)cc32)cc1OC,-1.61,–
Cc1ccc(S(=O)(=O)N(CCCN(C)C)Cc2ccc3c(c2)OCO3)cc1,-7.76,–
Cc1ccc(C(=O)Nc2ccc(C(=O)O)cc2)cc1S(=O)(=O)Nc1ccccc1,3.73,–
COc1ccc(CC(=O)NCc2nnc(SCC(=O)Nc3ncc(C)s3)n2C)cc1,2.57,–
CN(C)c1ccc(/C=C2\C=Cc3ccccc32)cc1Br,-30.3,–
O=C(c1ccc(CN2CCOCC2)cc1)N1CCN(c2ccccc2F)CC1,–,3.16 µM (active)
O=C(O)C1CCC(CNS(=O)(=O)c2ccc(Br)cc2)CC1 (stereo unspecified),–,15.8 µM (active)

SMILES,"activity change, negative = cytotoxicity [%]",Potency
CCOc1ccc2nc(N(CCCN(C)C)C(=O)c3ccc(C(=O)c4ccccc4)cc3)sc2c1,–,15.8 µM (active)
CN(C)c1ccc(/C=C/C=C/c2ccnc3ccccc23)cc1,-45.3,–
CCc1ccc(-c2nn(-c3ccccc3)cc2CSC(=N)N)cc1,–,17.8 µM (active)
CCCN1C(=O)C(O)(CC(=O)c2ccc(CC)cc2)c2cc(Br)ccc21 (stereo unspecified),-103,–
Cc1cccc(NC(=O)CCn2c(=O)oc3ccccc32)c1,-6.99,–
CC(C)(C)OC(=O)C[C@@H]1C/C=C\C[C@@H](CC(=O)N[C@H](CO)Cc2ccccc2)C(=O)NC[C@@H](c2ccccc2)OC1=O,-6.66,–
Cc1cc(O)ccc1-c1cc(C(=O)NCc2cc(C(F)(F)F)cc(C(F)(F)F)c2)[nH]n1,–,12.6 µM (active)
Brc1cccc[n+]1Cc1cccc(C[n+]2ccccc2Br)c1,-2.89,–
COc1ccc(Nc2ncc(C(=O)Nc3cc(C)ccc3OC)c3ccccc23)cc1,2.26,–
CN1c2ccc(C=O)c3c(C=O)ccc(c23)N(C)C1(C)C,–,11.2 µM (active)
COc1ccccc1CN1CCC(CNC(=O)c2cnn(-c3ccccc3Cl)c2C2CCN(C(=O)OC(C)(C)C)CC2)CC1,-60.3,–
COC(=O)Nc1ncc(CN2C(=O)c3ccccc3C2=O)s1,11,–
COc1cc(OC)c2c(c1C(CCN1CCCCC1)c1ccc(N(C)C)cc1)OC(=O)CC2c1ccc(N(C)C)cc1 (stereo unspecified),4.96,–
CC(C)(C)CN1C(=O)C(=O)NC[C@H]1Cc1cccc2ccccc12,3.08,–
OC(CN=c1sc2ccccc2n1CC(O)COc1ccccc1)COc1ccccc1 (stereo unspecified),–,14.1 µM (active)
Cc1cc(C)c(NC(=O)Cn2c(SCC(=O)NCc3ccccc3)nc3ccccc32)c(C)c1,1.54,–
c1ccc(C[C@H]2CNCCN2CCC23CC4CC(CC(C4)C2)C3)cc1,-95.7,–
CCOC(=O)Nc1ccc2c(c1)N(C(=O)CN1CCN3CCCC3C1)c1ccccc1CC2 (stereo unspecified),-21.2,–
CCNC(=O)c1cnn(-c2ccccc2)c1-c1ccccc1,-1.48,–
O=C(Nc1cccc2cccnc12)C(F)(F)F,-32.1,–
NNC(=O)c1cnn(-c2ccccc2)c1C(F)(F)F,14.9,–
CCOc1ccc(NC(=O)CN(Cc2ccccc2)S(=O)(=O)c2ccc(Cl)cc2)cc1,-26.9,–

SMILES,"activity change, negative = cytotoxicity [%]",Potency
CCOC(=O)c1cnc2sccn2c1=O,-1.63,–
COc1ccc(N(CC(=O)Nc2cc(OC)cc(OC)c2)S(=O)(=O)c2c(C)n[nH]c2C)cc1,-6.14,–
COc1ccc(-c2nc3cnccn3c2NC2CCCCC2)cc1-c1cccc(Cl)c1,–,12.6 µM (active)
CCOc1ccc(C(=O)N2CCN(CCc3ccccn3)CC2)cc1,3.93,–
Cc1cc(C)c2sc(NC(=O)c3ccc(S(=O)(=O)N4CCCC4)cc3)nc2c1,-2.41,–
C(=Nc1ccc(/C=C/c2ccnc3ccccc23)cc1)c1cc2c3c(c1)CCCN3CCC2,-21.8,–
O=C(Nc1ccc(-c2nc3cc(NC(=O)c4ccccc4Cl)ccc3o2)cc1)c1ccccc1Cl,-42.5,–
Cc1ccc(C=O)cc1Cl,3.42,–
CCOCCCNC(=S)Nc1ccc2nc(N3CCN(CC)CC3)cc(C)c2c1,-13.3,–
CCOC(=O)c1cnc2nc(SCc3ccccc3Cl)[nH]n2c1=O,–,2.82 µM (active)
Cc1ccc(C(=O)CC2(O)C(=O)N(CCc3ccccc3)c3ccc(Br)cc32)cc1 (stereo unspecified),-109,–
Cc1ccc(CN2CCC(CNC(=O)c3cnn(-c4ccc(C)cc4)c3C3CCN(C(=O)OC(C)(C)C)CC3)CC2)cc1,-71.7,–
COc1ccc(/C=C/c2ccccn2)cc1OC,0.583,–
O=C(c1cnn2c1NC(=C1CC1)C=C2C(F)F)N1CCc2ccccc2C1,-9.79,–
Cc1ccc(N(Cc2cc(=O)[nH]c3ccccc23)C(=O)CCl)cc1,–,17.8 µM (active)
COc1ccc(CC(=O)Nc2ccc(-c3nc4ccccc4s3)c(C)c2)cc1,-2.33,–
O=C(CSc1cccc2cccnc12)N/N=C/c1cccnc1,–,7.08 µM (active)
O=C(O)C1=C/C(=C/C=[N+]2c3cc(O)c(O[C@H]4OC(CO)[C@@H](O)[C@@H](O)[C@@H]4O)cc3C[C@@H]2C(=O)[O-])C[C@H](C(=O)O)N1 (stereo partly specified),-11.6,–
CCc1ccc(NC(=O)CN2C(=O)C(c3ccccc3)=NC23CCCCCC3)cc1,-29.3,–
COc1c(Cl)cc(Cl)cc1C(=O)Nc1cccc2cccnc12,-2.38,–
O=C(O)c1ccc(Nc2nc(-c3ccccc3)c3cc(Br)ccc3n2)cc1,1.26,–
COc1ccc(N2CCN(CCNC(=O)c3nnc(Cc4c(F)cccc4Cl)o3)CC2)cc1,-11.4,–
